The source of these data is PubChem BioAssay (Tox21).

Unmarked numbers belong to inactive results. Calls of active or inactive are those of the source. Calls follow the shape of the dose curve; as a rule, active = well fitted curve in the direction sought with a large enough effect in the repeat runs; inconclusive = weak or mixed curves; inactive = flat fitted curve, though single readings scatter.
% is scaled to controls: 0 for no effect and ±100 for the full control effect.

The nature of this assay: qHTS assay to test for compound auto fluorescence at 460 nm (blue) in HepG2 cells (AID 720687). The conditions noted are these: autofluorescence 405/460 nm, 1 h; series mostly up to 91.3 µM; fluorescence, % of fluorescent control: at the top concentration. In short, it runs like this:
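Blue-channel autofluorescence (Ex/Em 405/460 nm, triamterene-equivalent) was measured after 1 hr compound exposure at 37 C, 5% CO2. Cells were HepG2, plated overnight at 37 C in MEM plus 10% FBS.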
`O=S(=O)(c1ccc(Cl)cc1)c1ccc(Cl)cc1`: the “fluorescence, % of fluorescent control” value was -0.279% [at 95.7 µM].

For `N#C/C=C/C#N`, the “fluorescence, % of fluorescent control” value is 0.367% [at 95.7 µM].

As for `O=C(CCl)C(Cl)Cl`, the “fluorescence, % of fluorescent control” value was -0.028%.

As to `C=CCC1=C(C)C(OC(=O)C2C(C=C(C)C)C2(C)C)CC1=O` (stereo unspecified), the “fluorescence, % of fluorescent control” value was 0.353% [at 95.7 µM].

Turning to `O=C/C(Cl)=C(/Cl)C(=O)O`, the Potency result was “inactive”.

For `Clc1ccc(C(c2ccccc2Cl)C(Cl)(Cl)Cl)cc1` (stereo unspecified), the Potency result was “inactive”.

Take `Oc1ccc(C2(c3ccc(O)cc3)c3ccccc3-c3ccccc32)cc1`: the “fluorescence, % of fluorescent control” value is -0.0941%.

Take `CC(=O)O[C@H]1CC[C@@]2(C)C(=CC[C@@H]3[C@@H]2CC[C@]2(C)C(=O)CC[C@@H]32)C1`: the Potency entry was “inactive”.

Consider `CC(C)C1CCC(Cc2ccc(Cl)cc2)C1(O)Cn1cncn1` (stereo unspecified), for which the “fluorescence, % of fluorescent control” value was 0.209%.

In the case of `O=C(O)COc1nc(Cl)c(Cl)cc1Cl`, the “fluorescence, % of fluorescent control” value is -0.555% [at 95.7 µM].

As for `CC(C)[C@H](C(=O)O[C@H](C#N)c1cccc(Oc2ccccc2)c1)c1ccc(Cl)cc1`, the “fluorescence, % of fluorescent control” value was -0.184%.

Turning to `CCCOCC(=Nc1ccc(Cl)cc1C(F)(F)F)n1ccnc1`, the “fluorescence, % of fluorescent control” value was -0.0509%.

Turning to `CCCN(CC)CC1COC2(CCC(C(C)(C)C)CC2)O1` (stereo unspecified), the “fluorescence, % of fluorescent control” value was 0.235%.

In the case of `C[C@@H]1CC[C@@]2(OC1)O[C@H]1[C@@H](O)[C@H]3[C@@H]4CC[C@H]5C[C@@H](O[C@@H]6O[C@H](CO)[C@H](O[C@@H]7O[C@H](CO)[C@@H](O)[C@H](O[C@@H]8OC[C@@H](O)[C@H](O)[C@H]8O)[C@H]7O[C@@H]7O[C@H](CO)[C@@H](O)[C@H](O[C@@H]8O[C@H](CO)[C@@H](O)[C@H](O)[C@H]8O)[C@H]7O)[C@H](O)[C@H]6O)[C@H](O)C[C@]5(C)[C@H]4CC[C@]3(C)[C@H]1[C@@H]2C`, the “fluorescence, % of fluorescent control” value is 0.024% [at 95.7 µM].

As for `C[C@]12CC[C@H]3[C@@H](CCC4=CC(=O)CC[C@@]43C)[C@@H]1CC[C@@H]2O`, the “fluorescence, % of fluorescent control” value is 0.177%.

In the case of `ClC(Cl)=C(c1ccc(Cl)cc1)c1ccc(Cl)cc1`, the Potency result is “inactive”.

Turning to `[Hg+2].[I-].[I-]`, the “fluorescence, % of fluorescent control” value is -0.0539%.

For the compound `CCCCCCCCCCCCBr`, the “fluorescence, % of fluorescent control” value was 0.092%.

For the compound `CCN(CC)c1c([N+](=O)[O-])cc(C(F)(F)F)c(N)c1[N+](=O)[O-]`, the “fluorescence, % of fluorescent control” value is -0.129%.

`CCCCCCCCCCCCCN1CC(C)OC(C)C1` (stereo unspecified): the “fluorescence, % of fluorescent control” value is 0.121%.

Consider `Oc1ccc(C2(c3ccc(O)cc3)CCCCC2)cc1`, for which the “fluorescence, % of fluorescent control” value is 0.0104%.

In the case of `Oc1c(Br)c(Br)c(Br)c(Br)c1Br`, the “fluorescence, % of fluorescent control” value was 0.0222%.

Consider `O=c1[nH]c2ccccc2n1CCCN1CCC(n2c(=O)[nH]c3cc(Cl)ccc32)CC1`, for which the “fluorescence, % of fluorescent control” value was -0.046% [at 46 µM].

In the case of `O=[N+]([O-])c1cc(C(F)(F)F)c(Cl)c([N+](=O)[O-])c1Cl`, the “fluorescence, % of fluorescent control” value was -0.539%.

For the compound `Cc1cc(N=Nc2ccccc2C)ccc1N`, the Potency entry was “inactive”.

For the compound `CC(C)CCCCCCCOP(=O)(Oc1ccccc1)Oc1ccccc1`, the “fluorescence, % of fluorescent control” value is -0.077%.

Regarding `C=CC(=O)OCC(COC(=O)C=C)(COC(=O)C=C)COC(=O)C=C`, the “fluorescence, % of fluorescent control” value is -0.0647%.

Turning to `N#CNC#N`, the “fluorescence, % of fluorescent control” value is 0.0018% [at 95.7 µM].

As to `CCCCCCCCCCCCCC[P+](CCCCCC)(CCCCCC)CCCCCC` (tested in a mixture with another compound), the “fluorescence, % of fluorescent control” value is 0.0061%.

Consider `CC1(C)[C@H](C(=O)O[C@H](C#N)c2cccc(Oc3ccccc3)c2)[C@@H]1/C=C(\Cl)C(F)(F)F`, for which the “fluorescence, % of fluorescent control” value is -0.0141%.

With `BrC(Br)C(Br)(Br)Br`, the “fluorescence, % of fluorescent control” value is -0.0893%.

Regarding `Fc1cccc(Cl)c1CCl`, the “fluorescence, % of fluorescent control” value was -0.0153%.

Turning to `Nc1ccc(Cc2ccc(N)c(Cl)c2)cc1Cl`, the “fluorescence, % of fluorescent control” value is -0.0483%.

For `O=c1ssc(Cl)c1Cl`, the “fluorescence, % of fluorescent control” value was -0.245%.

As to `c1ccc(OCC2CO2)cc1` (stereo unspecified), the “fluorescence, % of fluorescent control” value was -0.009%.

On to `CC(=O)C(Cl)(Cl)Cl`, for which the “fluorescence, % of fluorescent control” value was -0.769%.
